Records with an inconclusive call do not appear. A call without a number means that no potency is given here. Calls of active or inactive are those of the source. Calls follow the shape of the dose curve; as a rule, active = well fitted inhibition curve with a large enough effect; inconclusive = small, poorly fitted or top-dose-only effect; inactive = flat fitted curve, though single readings scatter.
Potency is read from the fitted curve at half-maximal effect.

Sequence of Dual specificity protein kinase CLK4 (Homo sapiens) (Q9HAZ1 whole entry, looked up): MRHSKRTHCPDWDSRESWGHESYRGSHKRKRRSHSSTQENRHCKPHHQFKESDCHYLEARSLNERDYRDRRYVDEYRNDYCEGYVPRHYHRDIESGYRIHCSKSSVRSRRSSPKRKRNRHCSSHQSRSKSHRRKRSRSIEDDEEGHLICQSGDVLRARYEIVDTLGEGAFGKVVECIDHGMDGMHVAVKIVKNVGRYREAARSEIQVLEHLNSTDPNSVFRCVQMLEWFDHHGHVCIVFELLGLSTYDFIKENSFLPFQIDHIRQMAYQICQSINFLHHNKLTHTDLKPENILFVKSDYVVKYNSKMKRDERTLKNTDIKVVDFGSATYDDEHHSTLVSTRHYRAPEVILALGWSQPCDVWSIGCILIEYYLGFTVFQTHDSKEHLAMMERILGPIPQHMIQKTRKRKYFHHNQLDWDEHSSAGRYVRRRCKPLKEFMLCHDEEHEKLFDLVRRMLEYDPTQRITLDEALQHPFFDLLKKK

This experiment has as its target Dual specificity protein kinase CLK4 (Homo sapiens) (UniProt Q9HAZ1). In words: qHTS Assay for Inhibitors of CDC-like Kinase 4 (Kinase-Glo Assay) (AID 1770). Also: nearly all actives have a fitted effect of over 65% in size. Conditions: recombinant Clk4, Kinase-Glo ATP depletion luminescence; series mostly up to 66.7 µM. Here is the method: NIH Molecular Libraries Probe Production Centers Network [MLPCN] NIH Chemical Genomics Center [NCGC] MLPCN Grant: 1R03MH084827-01 Assay Submitter (PI): Tom Misteli NCGC Assay Overview: Clk4 (Invitrogen, cat# PV3839) was assayed using ATP and the RS repeat peptide (AnaSpec cat # 61722) as substrates. Following the Clk4 reaction, the remaining ATP levels were detected using Promega Kinase-Glo technology wherein the remaining ATP from the kinase reaction is detected using Ultra-Glo luciferase and D-luciferin which generates a bioluminescence signal from the ATP. The positive control for the assay was TG003 (Sigma-Aldrich, cat# 300801-52-9) which has been described as an inhibitor of Clk 4[1].
NCGC Assay Protocol Summary: Two uL/well of substrate-buffer solution (100 uM RS peptide, 1 uM ATP, 25 mM Tris pH7.5, 10 mM MgCl2, 0.5 mM EGTA, 2.5 mM DTT, 0.01% Triton X-100 final concentration) was dispensed into 1536-well, assay plates (Greiner, solid white medium-binding plates) with Aurora Discovery BioRAPTR Flying Reagent Dispenser (FRD; Beckton-Dickenson). Using a Kalypsys pin tool equipped with a 1536-pin tool, 23 nL of compound solution was transferred to the assay plate. One uL/ well Clk4-buffer solution (25 nM Clk4, 25 mM Tris pH 7.5, 10 mM MgCl2, 0.5 mM EGTA, 2.5 mM DTT, 0.01% Triton X-100, final concentrations) was then added using the FRD yielding a total kinase reaction volume of 3 uL/ well. After 4.5 hours of room temperature incubation, 3 uL Kinase-Glo reagent was added for a final assay volume of 6 uL/ well. Luminescence was detected with the ViewLux plate reader (Perkin Elmer, Waltham, MA) after 5 min incubation using a 5 second exposure time and 2x binning.
On the technique in general: Quantitative high-throughput screening tests each substance at several concentrations.
Take `CN(C)c1nc(-c2cccc(C#N)c2)nc2ccccc12`: the Potency is 15.8 µM (active).
With `CN(C)c1ccc(-c2nccc(Nc3ccc(F)cc3)n2)cc1` the figure was 17.8 µM (active); with `CN(C)c1ccc(-c2cc(N(C)Cc3ccco3)ncn2)cc1`, 25.1 µM (active).
With `CN(C)c1ccc(-c2cncnc2NCCN2CCOCC2)cc1` the entry was “inactive”; with `COc1ccccc1CNc1cc(-c2cccnc2)ncn1`, 25.1 µM (active); with `COc1ccc(-c2nc3cnc(Oc4cccc(Cl)c4)nc3n(C[C@H]3CCCO3)c2=O)cc1`, “inactive”.
With `COCCn1c(=O)c(-c2ccc(F)cc2)nc2cnc(Oc3ccccc3)nc21` the entry was “inactive”.
Take `COc1cccc(-c2nc(NCc3cccnc3)c3ccccc3n2)c1`: the Potency is 25.1 µM (active).
With `CN(C)c1ncc2nc(-c3ccccc3)c(=O)n(C)c2n1`, the Potency entry is “inactive”.
The same measure for `COc1ccccc1-c1nc(N2CCN(C)CC2)c2ccccc2n1`: “inactive”; for `CN(Cc1ccco1)c1nc(-c2cccnc2)nc2ccccc12`: 15.8 µM (active); for `c1ccc(Nc2nc(-c3cccnc3)nc3ccccc23)cc1`: 2.51 µM (active).
The same measure for `COCCn1c(=O)c(-c2cccc(C#N)c2)nc2cnc(Oc3cccc(Cl)c3)nc21`: “inactive”; for `COCCn1c(=O)c(CCc2ccccc2)nc2cnc(N(C)C)nc21`: “inactive”.
In the case of `Cn1cc(-c2nc3cnc(N4CCNCC4)nc3n(CCc3ccccc3)c2=O)c2ccccc21`, the Potency entry was “inactive”.
The same measure for `COc1ncc2nc(-c3ccccc3)c(=O)n(CCc3ccccc3)c2n1`: “inactive”.
Take `COc1ccccc1CNc1ncnc2ccc(-c3ccc(C(=O)N(C)C)cc3)cc12`: the Potency result is “inactive”.
`CN(Cc1ccco1)c1cc(-c2ccc3c(c2)OCO3)ncn1`: the Potency is 2 µM (active).
The same measure for `CN(C)c1nc(-c2ccc3c(c2)OCO3)nc2ccccc12`: “inactive”; for `CCNc1ncc2nc(CCc3ccccc3)c(=O)n(CCC#N)c2n1`: “inactive”; for `COc1ccccc1CNc1ccnc(-c2cccnc2)n1`: 28.2 µM (active).
With `COc1ccc2[nH]cc(CCNc3cc(-c4ccccc4OC)ncn3)c2c1`, the Potency is 12.6 µM (active).
On to `COCCn1c(=O)c(-c2ccc(F)cc2)nc2cnc(Nc3cccc(OC)c3)nc21`, for which the Potency result was “inactive”.
The same measure for `CN1CCN(c2ncc3nc(-c4cn(C)c5ccccc45)c(=O)n(CCC#N)c3n2)CC1`: “inactive”.
Take `COc1cccc(Nc2ncc3ncc(=O)n(Cc4ccc(F)cc4)c3n2)c1`: the Potency is 3.98 µM (active).
The same measure for `c1ccc2c(NCCN3CCOCC3)nc(-c3ccoc3)nc2c1`: “inactive”; for `FC(F)(F)c1ccccc1-c1nc(NCc2cccnc2)c2ccccc2n1`: “inactive”; for `CN1CCN(c2ncc3nc(-c4ccccc4)c(=O)n(Cc4cccs4)c3n2)CC1`: “inactive”.
The same measure for `CCNc1ncc2ncc(=O)n(Cc3cccc(OC)c3)c2n1`: 3.16 µM (active); for `COCCn1c(=O)c(CCc2ccccc2)nc2cnc(Oc3ccccc3)nc21`: “inactive”; for `N#Cc1cccc(-c2ccc3ncnc(NCc4cccs4)c3c2)c1`: 10 µM (active).
The same measure for `COc1ccc(Oc2ncc3nc(-c4ccc(F)cc4)c(=O)n(CCC#N)c3n2)cc1`: “inactive”; for `COc1cccc(-c2ccc3ncnc(N4CCNCC4)c3c2)c1`: 1.78 µM (active).
Consider `CN1CCN(c2ncc3nc(-c4cccc(C#N)c4)c(=O)n(CCc4ccccc4)c3n2)CC1`, for which the Potency result is “inactive”.
With `COc1ccccc1-c1ccc2ncnc(N3CCOCC3)c2c1` the figure was 11.2 µM (active).
With `COc1ccc2[nH]cc(CCNc3ncncc3-c3ccc4c(c3)OCO4)c2c1` the figure was 8.91 µM (active); with `CN(Cc1ccco1)c1ncnc2ccc(-c3cccc(NS(C)(=O)=O)c3)cc12`, 7.08 µM (active); with `CN1CCN(c2ncc3nc(CCc4ccccc4)c(=O)n(CCc4ccccc4)c3n2)CC1`, “inactive”.
With `Cc1nc2cnc(Oc3cccc(Cl)c3)nc2n(Cc2ccc(F)cc2)c1=O` the entry was “inactive”; with `COc1ccccc1CNc1ncncc1-c1ccc2c(c1)OCO2`, 2.24 µM (active).

For the origin of these results see PubChem BioAssay (NCATS).
